Data taken from PubChem BioAssay (NCI).
The panel holds about 83,000 compounds, 20% with a hit somewhere; the sample as a whole holds those more often.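 96-well plates, one dose, 48 hours. Percent growth reported; active if below 10.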 A number with no mark means an inactive call. Active and inactive are the calls of the source.

Assays:
Assay in all cases: NCI-60 one-dose screen, 48 h (100 = growth as untreated, 0 = no growth, -100 = all killed)
SR leukemia = conditions: 10 µM unless noted
RPMI-8226 leukemia = conditions: 10 µM
OVCAR-8 ovarian = conditions: 10 µM unless noted
OVCAR-5 ovarian = conditions: 10 µM unless noted
OVCAR-4 ovarian = conditions: 10 µM unless noted
SK-OV-3 ovarian = conditions: 10 µM
IGROV1 ovarian = conditions: 10 µM unless noted
OVCAR-3 ovarian = conditions: 10 µM unless noted
HS 578T breast = conditions: 10 µM unless noted
NCI/ADR-RES ovarian = conditions: 10 µM unless noted
T-47D breast = conditions: 10 µM
BT-549 breast = conditions: 10 µM unless noted
MDA-MB-435 melanoma = conditions: 10 µM unless noted
SW-620 colon = conditions: 10 µM unless noted
MCF7 breast = conditions: 10 µM unless noted
HCT-116 colon = conditions: 10 µM unless noted
HCC-2998 colon = conditions: 10 µM unless noted
KM12 colon = conditions: 10 µM unless noted

Row | SMILES | growth (SR leukemia) | growth (RPMI-8226 leukemia) | growth (OVCAR-8 ovarian) | growth (OVCAR-5 ovarian) | growth (OVCAR-4 ovarian) | growth (SK-OV-3 ovarian) | growth (IGROV1 ovarian) | growth (OVCAR-3 ovarian) | growth (HS 578T breast) | growth (NCI/ADR-RES ovarian) | growth (T-47D breast) | growth (BT-549 breast) | growth (MDA-MB-435 melanoma) | growth (SW-620 colon) | growth (MCF7 breast) | growth (HCT-116 colon) | growth (HCC-2998 colon) | growth (KM12 colon)
1 | CCCCCCCCCCCC(=O)[O][Sn]([CH2]CCC)([CH2]CCC)[CH2]CCC | -42.7% (active) | -34% (active) | -81.4% (active) | -96.9% (active) | -98.5% (active) | -100% (active) | -77.1% (active) | -97.5% (active) | -20.2% (active) | -80.5% (active) | -89.9% (active) | -100% (active) | -91.6% (active) | -43.2% (active) | -88.2% (active) | -100% (active) | -92.2% (active) | -91.4% (active)
2 | O=C1C2CC3C(CC2C(=O)[N]1[Sn]([c]1ccccc1)([c]1ccccc1)[c]1ccccc1)C1(Cl)C(Cl)=C(Cl)C3(Cl)C1(Cl)Cl (centres undefined) | -50.1% (active) | -52.3% (active) | -97.5% (active) | -100% (active) | -83% (active) | -100% (active) | -66.2% (active) | -97.3% (active) | -20% (active) | -55.5% (active) | -50.3% (active) | -95.3% (active) | -96.4% (active) | -79.7% (active) | -64.7% (active) | -83.9% (active) | -82.2% (active) | -91.3% (active)
3 | CN1CCN(C(=O)OCCOCCOC(=O)N2CCN(C)CC2)CC1 | 95% | 81% | 102% | 104% | 106% | 117% | 132% | 117% | 111% | 96.3% | 109% | 98.7% | 98.9% | 117% | 102% | 94.8% | 98.4% | 104%
4 | COc1cc(/C=C2\C(=O)Nc3ccccc32)cc(OC)c1O | -10.3% (active) | 46.6% | 78.5% | 112% | 89.1% | 93.5% | 70.2% | 46.9% | 18.4% | 19.1% | 49.6% | 74.8% | -25.3% (active) | 31.5% | 30.8% | 46.4% | 78.8% | 32.2%
5 | COc1cc(-c2nc3ccccc3o2)cc(CN2CCN(c3ccccc3)CC2)c1O | 45.1% | 53.2% | 78.3% | 117% | 84.6% | 116% | 86.8% | 63.7% | 110% | 69.4% | 91.5% | 55.3% | -78% (active) | 94.3% | 60.6% | 56.4% | 85.5% | 49.8%
6 | COc1cccc(C2CC(=O)Nc3cc4c(cc32)OCO4)c1OC (centres undefined) | 86.2% | 79.2% | 98.6% | 98.8% | 95% | 102% | 93.4% | 99.7% | 93.1% | 92.2% | 87.5% | 101% | 97% | 105% | 94.8% | 93.6% | – | 91.6%
7 | Cc1nc2cc(Nc3nc(Nc4ccc(F)cc4)nc(-c4ccc(Cl)cc4)n3)ccc2n1Cc1ccccc1 | -19.4% (active) | 0.193% (active) | 62.8% | 92.3% | 58.6% | 92.9% | 48.7% | 57.3% | 75.4% | 59.1% | 30.7% | 101% | 66.2% | 68.1% | 42.4% | 50.3% | 81.6% | 37.2%
8 | COc1ccc(Sc2ccc3[nH]c(=O)nc(N)c3c2)cc1 | 87.1% | 104% | 98% | 100% | 99.7% | 104% | 109% | 115% | 106% | 103% | 94.3% | 98.9% | 99.8% | 101% | 100% | 99.9% | – | 108%
9 | CN1CCc2c(Sc3ccc(C(=O)NO)cc3)c3ccccc3n2C1 | 12.6% | 7.63% (active) | 7.62% (active) | 27.1% | 28.3% | 62.4% | 75.6% | 42.8% | 60.2% | 75.2% | 39.7% | 76.9% | 23.7% | 19.6% | 32.5% | 3.85% (active) | 66.5% | 53.9%
10 | Cc1nc2cc(Nc3nc(Nc4ccc(F)cc4)nc(-c4cccs4)n3)ccc2n1Cc1ccccc1 | 18% | -0.339% (active) | 37% | 92% | 51% | 95.1% | 48.3% | 66.7% | 50.3% | 57.3% | 23.3% | 69.5% | 43.8% | 68.1% | 32.9% | 24.2% | 72.1% | 25.2%
11 | CS(=O)(=O)Nc1cccc(C(=O)NCc2ccc(N3CCOCC3)cc2)c1 | 93.3% | 99.7% | 104% | 107% | 107% | 107% | 114% | 108% | 104% | 111% | 95.4% | 95.6% | 105% | 108% | 99% | 101% | 106% | 97.1%
12 | CON=C1C[C@]2(C[C@@H]3C[C@@H](C/C=C(\C)C[C@@H](C)/C=C/C=C4\CO[C@@H]5[C@H](O)C(C)=C[C@@H](C(=O)O3)[C@]45O)O2)O[C@H](/C(C)=C/C(C)C)[C@H]1C | -39.5% (active) | 43.7% | 66.4% | 70.1% | 57.2% | 95.2% | 28.1% | 1.95% (active) | 60.2% | 64.8% | 29.7% | 89.2% | 43.7% | 34.5% | 42% | 17.8% | 48.7% | 33.4%
13 | COc1ccc(-c2c3c(N)c4c(nc3nc3c2c(C)nn3-c2ccccc2)CCCCC4)cc1 | 54.1% | -4.18% (active) | 83.2% | 86.3% | 67.8% | 85.6% | 86.7% | 72.6% | 101% | 86.9% | 61.2% | 80.9% | 78.8% | 83.5% | 62.8% | 27.9% | 86.6% | 84.2%
14 | COc1cc(C2CC(=O)Nc3c2ccc2ccccc32)cc(Br)c1OC (centres undefined) | -6.32% (active) | -13.1% (active) | 27.7% | 45.1% | 41% | 2.95% (active) | 32.4% | -26.3% (active) | 14% | -10.7% (active) | 51.2% | 10.9% | -55.5% (active) | 20% | 9.65% (active) | 11.2% | – | 16.2%
15 | C=CC(=O)N1CC2(CCC(n3nc(-c4ccc(Oc5ccccc5)cc4)c4c(N)ncnc43)CC2)C1 | -23.2% (active) | -56% (active) | -36.5% (active) | -0.902% (active) | -10.7% (active) | -24.6% (active) | -51.2% (active) | -36.6% (active) | -35.5% (active) | -9.16% (active) | 14.6% | -69.3% (active) | -81.1% (active) | 0.371% (active) | 1.86% (active) | -82.7% (active) | -77.8% (active) | -29.1% (active)
16 | COc1cc(-c2ccc3cc(OC)c(OC)c(OC)c3c2)cc(OC)c1OC | 4.29% (active) | 53.1% | 78.4% | 82% | 61.2% | 76.7% | 68.6% | 78.9% | 69.1% | 36.6% | 50.7% | 72.2% | -16.7% (active) | 47.3% | 49.4% | 54.1% | – | 37.5%
